Measured values as given in PubChem BioAssay (Tox21).
Unmarked numbers belong to inactive results. Calls of active or inactive are those of the source. Calls come from the whole dose curve; as a rule, active = well fitted curve in the direction sought with a large enough effect in the repeat runs; inconclusive = weak or mixed curves; inactive = flat fitted curve, though single readings scatter.

Assay: qHTS assay to test for compound auto fluorescence at 590 nm (red) in HepG2 cells (AID 720674)
Details: HepG2 autofluorescence, red 540/590 nm, 1 h; series mostly up to 46 µM; fluorescence, relative to Rose Bengal: at the top concentration
Excerpt: U.S. Tox21 Program National Center for Advancing Translational Sciences [NCATS] NIH Chemical Genomics Center [NCGC] U.S. Environmental Protection Agency [EPA] National Institutes of Environmental Health Sciences [NIEHS] National Toxicology Program [NTP] U.S. Food and Drug Administration [FDA] Tox21 Assay Overview: Compound auto fluorescence often interferes with screening of the compound library against various biological targets and signaling pathways. Some of these compounds may have fluorophoric properties. Such properties may interfere with the assay outputs resulting in false positives and/or negatives. To decrease such complications and ensure the compound activities are relevant in terms of biological response, the Tox21 10K compound library was screened for auto fluorescence. From the fluorophores used as reporter signals in our screening assays, the auto fluorescence equivalencies of compounds against three fluorophores have been evaluated: Triamterene, Fluorescein and Rose Bengal sodium for blue, green and red fluorescence, respectively. The fluorescence intensities were measured using Excitation/Emission wavelengths at 405/460nm, 485/535nm and 540/590nm for blue, green and red labels, respectively. This assay includes the red fluorescence data.
Tox21 Assay Protocol Summary: 2,000 HepG2 cells in 5 uL of culture medium (MEM containing 10% FBS) per well were dispensed into black wall/clear bottom 1536-well plates using a Multidrop Combi Dispenser (ThermoFisher Scientific, Waltham, MA). The assay plates were incubated overnight at 37 C to allow cell attachment to the well bottom, followed by the transfer of 23 nL compound or DMSO vehicle by a pintool work station (Kalypsys , San Diego, CA). After the assay plates were incubated for 1 hr at 37 C and 5% CO2, fluorescence intensities in the assay plates were measured by an Envision (PerkinElmer, Shelton, CT) plate reader using three labels for measuring blue, green and red fluorescence at […] 460, 535 and 590 nm respectively.
% is set by controls: 0 for no effect and ±100 for the full control effect.

Compound | fluorescence, relative to Rose Bengal | outcome
CCCc1cc(C(N)=S)ccn1 | -0.518% | –
CN(C)CCCNCCCN(C)C | 0.0188% [at 91.3 µM] | –
Nc1ccccc1S(=O)(=O)O | -0.492% [at 91.3 µM] | –
NC(=O)c1ccc([N+](=O)[O-])cc1 | -0.533% [at 91.3 µM] | –
CCCCCCCCCCCCCC=O | 0.0167% [at 3.72 µM] | –
NC(=O)Nc1ccccc1 | -0.0675% [at 91.3 µM] | –
N=C(N)c1ccccc1 | -0.113% [at 91.3 µM] | –
Cc1cccn2c(=O)c(-c3nnn[nH]3)cnc12 | -0.478% | –
COCCCOCCCOC | 0.257% [at 91.3 µM] | –
NC(=O)c1ccc(N)cc1 | -0.0346% [at 91.3 µM] | –
CC(C)CCCC(C)N (stereo not given) | -0.167% | –
Cc1nc2c([nH]1)c(=O)n(C)c(=O)n2Cc1ccco1 | -0.736% | –
ClC(Cl)(Br)Br | 0.0124% [at 91.3 µM] | –
CC(C)(O)C(=O)c1ccccc1 | -0.0386% [at 91.3 µM] | –
CCCCOCCOCCOCCCC | -0.114% [at 91.3 µM] | –
CCCC(=O)O[C@]1(C(=O)CO)CC[C@H]2[C@@H]3CCC4=CC(=O)CC[C@]4(C)[C@H]3[C@@H](O)C[C@@]21C | 0.321% | –
COc1ccc(CCN(C)CCCC(C#N)(c2cc(OC)c(OC)c(OC)c2)C(C)C)cc1OC (stereo not given) | -0.0103% | –
CN1CCCC1 | 0.0135% [at 91.3 µM] | –
CCc1ccc(O)c(OC)c1 | 0.211% [at 91.3 µM] | –
O=C1CCCCCCCCCCCN1 | – | inactive

Compound | fluorescence, relative to Rose Bengal | outcome
CC(C)NC(=O)NC(C)C | -0.0621% [at 91.3 µM] | –
COC(=O)CCSCCC(=O)OC | -0.0271% [at 91.3 µM] | –
O=C1OC(=O)C2CCCCC12 (stereo not given) | -0.25% [at 91.3 µM] | –
COCCc1ccc(OCC(O)CNC(C)C)cc1 (stereo not given) | – | inactive
C[N+](C)(C)CCCCCC[N+](C)(C)C | 0.505% | –
Nc1cc(=O)[nH]c(N)n1 | -0.055% | –
C1CN(CCOCCN2CCOCC2)CCO1 | -0.0245% [at 91.3 µM] | –
CC(=O)Nc1ccc(S(N)(=O)=O)cc1 | 0.0305% [at 91.3 µM] | –
C[C@@H]1CCN(C(=O)[C@H](CCCN=C(N)N)NS(=O)(=O)c2cccc3c2NC[C@H](C)C3)[C@@H](C(=O)O)C1 | 0.0566% | –
CC(C)(c1ccc(O)cc1)c1ccc(O)cc1 | – | inactive
Brc1c(NC2=NCCN2)ccc2nccnc12 | -0.43% | –
COC(=O)NN | -0.0299% [at 95.7 µM] | –
CS(=O)(=O)O | -0.0523% [at 91.3 µM] | –
N[C@H](C(=O)O)c1ccc(O)cc1 | -0.0598% | –
O=c1cc(CO)occ1O | – | inactive
O=C(O)CCCc1ccccc1 | -0.342% | –
Nc1c2c(nc3ccccc13)CCCC2O (stereo not given) | -0.295% | –
CCCN(CCC)CCc1cccc2c1CC(=O)N2 | 0.437% | –
CC(=O)OC/C=C(\C)CC/C=C(\C)CCC=C(C)C | -0.009% [at 91.3 µM] | –
C=CCS(=O)(=O)O | -0.148% [at 91.3 µM] | –
